Data taken from PubChem BioAssay AID1645853 (Buhrlage Lab, Dana-Farber Cancer Institute and Novartis …, 2021).
Out of some 47,000 compounds screened, about 2,000 (4.3%) were called active. Many of the other results were omitted from the sample, so actives are more common in it than they were. Values without a mark were called inactive. Rule as the data show it: active = inhibition above about 30%; inactive = the rest.

Molecular target: Ubiquitin carboxyl-terminal hydrolase 8 (Homo sapiens) (UniProt P40818)
Sequence (P40818 whole entry, looked up): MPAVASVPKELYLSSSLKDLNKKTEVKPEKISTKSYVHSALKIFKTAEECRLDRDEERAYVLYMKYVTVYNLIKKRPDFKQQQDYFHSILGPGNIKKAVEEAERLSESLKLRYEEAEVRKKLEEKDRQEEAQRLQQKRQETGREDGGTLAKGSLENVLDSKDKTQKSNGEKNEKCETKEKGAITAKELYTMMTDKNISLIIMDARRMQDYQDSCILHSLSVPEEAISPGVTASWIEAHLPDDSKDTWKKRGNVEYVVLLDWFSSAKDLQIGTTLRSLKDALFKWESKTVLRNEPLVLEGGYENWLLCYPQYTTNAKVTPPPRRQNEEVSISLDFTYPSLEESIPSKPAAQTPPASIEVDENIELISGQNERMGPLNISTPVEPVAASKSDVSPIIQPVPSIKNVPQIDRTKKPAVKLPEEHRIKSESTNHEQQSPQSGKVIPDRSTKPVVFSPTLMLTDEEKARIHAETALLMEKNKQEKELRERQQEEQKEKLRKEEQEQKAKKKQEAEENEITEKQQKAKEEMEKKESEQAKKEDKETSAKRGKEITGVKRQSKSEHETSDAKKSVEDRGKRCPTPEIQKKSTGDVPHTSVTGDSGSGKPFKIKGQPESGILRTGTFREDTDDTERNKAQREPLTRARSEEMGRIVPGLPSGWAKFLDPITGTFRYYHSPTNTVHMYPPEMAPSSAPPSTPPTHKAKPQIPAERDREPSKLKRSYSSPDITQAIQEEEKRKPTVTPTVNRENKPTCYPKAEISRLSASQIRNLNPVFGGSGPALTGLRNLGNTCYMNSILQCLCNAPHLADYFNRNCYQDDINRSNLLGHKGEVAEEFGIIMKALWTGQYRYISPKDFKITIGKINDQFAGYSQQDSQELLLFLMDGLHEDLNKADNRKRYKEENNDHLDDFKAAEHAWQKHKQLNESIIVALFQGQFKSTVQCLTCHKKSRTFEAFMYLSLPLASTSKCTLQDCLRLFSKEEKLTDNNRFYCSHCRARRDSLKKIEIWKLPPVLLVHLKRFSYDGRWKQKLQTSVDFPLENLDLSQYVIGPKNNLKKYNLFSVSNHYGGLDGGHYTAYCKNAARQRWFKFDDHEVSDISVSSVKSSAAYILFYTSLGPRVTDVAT
Assay: blocks human USP8 ubiquitin-rhodamine cleavage (AID 1645853)
Conditions: purified USP8, Ub-rhodamine cleavage fluorescence, 30 min; at 20 µM; stronger effect = higher value

| SMILES | inhibition |
| --- | --- |
| COc1ccc(N2CC(c3nnc(NC(=O)CCc4ccccc4)s3)CC2=O)cc1 (stereo not drawn) | 43.3% (active) |
| CC1=C(C(=O)Nc2ccccc2)C(c2ccc(OCc3c(Cl)cccc3Cl)cc2)n2ncnc2N1 (stereo not drawn) | -1.68% |
| CCN(CC)c1nc2ccccc2nc1C(=O)Nc1ccc(N2CCOCC2)cc1 | -1.27% |
| CC1(C)[C@H](Cc2cc(-c3ccccc3)on2)C[C@@H]1NC(=O)C1CC1 | -0.801% |
| COc1ccc(NC(=O)Cc2noc(-c3cccc(OC)c3)n2)cc1 | 50.5% (active) |
| CS(=O)(=O)N(Cc1ccccc1F)c1ccc(Oc2ccc(N(Cc3ccccc3F)S(C)(=O)=O)cc2)cc1 | 0.186% |
| CCOc1ccc(CNS(=O)(=O)c2cccc(-c3noc(C)n3)c2)cc1OC | -8.47% |
| CC(C)OC(=O)c1cc2c(ccn2-c2ccc(F)cc2)n1Cc1ccccn1 | 64% (active) |
| CC1Oc2ccccc2N(Cc2nc(-c3cccc(F)c3)no2)C1=O (stereo not drawn) | -3.17% |
| Cc1ccc(CNC(=O)CCCn2c(=O)c3sccc3n(CC(=O)OCc3ccccc3)c2=O)cc1 | 63.4% (active) |
| CCc1ccc(S(=O)(=O)N2CCN=C2N2CCCCC2)cc1 | -0.222% |
| COc1cccc(-c2noc(CN3CCCC3c3cc(OC)ccc3OC)n2)c1 (stereo not drawn) | -12.7% |
| COc1ccc(C(=O)N2CCC(Cc3nc(-c4cnccn4)no3)CC2)cc1 | 6% |
| O=C(c1ccc(N2CCCC2)nn1)N1CCN(c2ccccn2)CC1 | -50.6% |
| COc1cccc(CNC(=O)N2CCN(Cc3ccc4nccnc4c3)CC2)c1 | -8.24% |
| O=C(Cc1ccccc1)Nc1ccc(-c2nc3cnccc3o2)c(O)c1 | 74.3% (active) |
| Cc1cccc(C(=O)Nc2ccc(-n3c(C)nc4ncccc4c3=O)cc2C)c1 | 5.93% |
| CC(=O)c1ccc(NC(=O)c2cccc(-c3nc(-c4ccccc4)no3)c2)cc1 | 8.62% |
| CC(C)(C)c1nn(-c2ccccc2)c2[nH]c(=O)c(CNCCc3ccccc3)cc12 | 85% (active) |
| Cc1ccn2cc(-c3ccc(NS(=O)(=O)c4cc(C)c(C)cc4C)cc3)nc2n1 | 21.4% |
| O=S1(=O)c2ccccc2C(Oc2ccccc2)CN1CCO (stereo not drawn) | -13.4% |
| CC(C)(C)C(=O)Cn1c(=O)n(Cc2ccco2)c(=O)c2ccccc21 | -0.0891% |
| COc1ccc(NC(=O)CS(=O)(=O)c2cn(CC(=O)N3CCCC3)c3ccccc23)cc1 | -8.78% |
| CCc1cc(=O)n(CC(=O)Nc2cc(C)on2)c(-c2ccccc2)n1 | -44.3% |

| SMILES | inhibition |
| --- | --- |
| Cc1cc(-c2nnc(SCC(=O)Nc3ccc(Br)c(C)c3)n2N)n[nH]1 | 31% (active) |
| COc1ccccc1C(=O)Nc1cccc(Oc2ccccc2)c1 | 11.4% |
| COc1cccc(S(=O)(=O)N2CCC(c3nccc(C)n3)C2)c1 (stereo not drawn) | 0.292% |
| O=C(NC1CC2(CCOCC2)Oc2ccccc21)c1[nH]ncc1Cl (stereo not drawn) | 3.95% |
| Cc1nc(-n2[nH]c(C)c(CC(=O)N3CCOCC3)c2=O)sc1C | 8.41% |
| Cc1nnn(C23CC4CC(CC(C(=O)NC5CCCC5)(C4)C2)C3)n1 | 30.1% (active) |
| COc1cc2c(cc1OC)C(c1cccs1)N(C(=O)c1ccc3n[nH]nc3c1)CC2 (stereo not drawn) | 6.71% |
| COC(=O)c1ccc(C2Oc3ccccc3CN2c2ccccc2Cl)cc1 (stereo not drawn) | 22% |
| Cc1noc(-c2cccn(Cc3cc(F)ccc3F)c2=O)n1 | 2.57% |
| O=C(c1ccccc1)N1CCCCCC1C1CCNCC1 (stereo not drawn) | -4.33% |
| Cc1nn(-c2ccccc2)c2[nH]c(=O)c(C#N)c(-c3ccco3)c12 | 10.2% |
| COC(=O)C1CCN(C(=O)CC[C@H]2CNC(=O)[C@@H]3[C@@H](CCN3Cc3ccc(C)cc3)N2C)CC1 | 35.8% (active) |
| CCN1C(=O)CCC12CCCN(S(=O)(=O)c1cccc(C)c1)CC2 (stereo not drawn) | -101% |
| CCC(=O)c1ccc(OCC(=O)Nc2ccc3nc(C)sc3c2)cc1 | -13% |
| Cc1ccc2occ(CC(=O)Nc3sc4c(c3C(=O)NCc3cccnc3)CCCC4)c2c1 | 20.7% |
| CN1C(=O)C(C)(C)COc2ccc(NS(=O)(=O)c3cccc(F)c3)cc21 | 11.7% |
| Cc1ccc(F)cc1NC(=O)c1cnc(-c2ccccc2)nc1-c1ccncc1 | 12.2% |
| CC(C)NS(=O)(=O)c1ccc(NC(=O)c2cccnc2)cc1 | 4.16% |
| C#CCOc1ccc2ccccc2c1CN1CCc2ccccc2C1 | 41.1% (active) |
| COCCN1C(=O)Cc2c(C)nc(C3(C)CCCN(c4cc(C)ncn4)C3)nc21 (stereo not drawn) | 6.73% |
| CCN1C(=O)c2ccccc2Sc2ccc(C(=O)NCc3ccc(OC)cc3OC)cc21 | 4.79% |
| O=C1CC(C(=O)Nc2ccccc2F)N=C(N2CCN(c3ccccc3F)CC2)N1 (stereo not drawn) | 3.41% |
| CSCCC(NC(=O)C1CCCC1)c1nc2ccccc2[nH]1 (stereo not drawn) | -5.64% |
| CCc1nnc2ccc(S(=O)(=O)N(CC)c3ccccc3)cn12 | -281% |

| SMILES | inhibition |
| --- | --- |
| COc1cccc(C2c3[nH]c4ccccc4c3C[C@@H]3C(=O)N(Cc4ccc5c(c4)OCO5)CC(=O)N23)c1 (stereo partly drawn) | 13.4% |
| CCN(C)C(=O)c1cc(-c2ccn(-c3ccccc3)n2)n2ccccc12 | -39.1% |
| CC(Nc1nnc(Cc2ccccc2)c(=O)[nH]1)c1ccccc1 (stereo not drawn) | 85.5% (active) |
| O=C(NCc1ccncc1)c1nnn(-c2ccc(F)cc2)c1-c1ccncc1 | 5.41% |
| COc1ccc(NC(=O)CSc2cn(CC(=O)N3CCCC3)c3ccccc23)cc1 | -38.7% |
| CCN1C(=O)c2ccccc2C(=O)[C@@]2(C)CN(C(=O)c3ccccc3)C[C@@H]12 | 15.6% |
| O=C(Nc1ccc(Cl)cc1F)c1cc(-c2ccccn2)n[nH]1 | 19.3% |
| CC1=C(C(=O)Nc2ccccc2)C(c2cccs2)n2ncnc2N1 (stereo not drawn) | -32.6% |
| Cn1c(CC2CCN(S(=O)(=O)c3cccnc3)C2)nc2cccnc21 (stereo not drawn) | 13.9% |
| COc1cccc(NC(=O)Nc2nccn(-c3ccccc3)c2=O)c1 | 5.06% |
| COc1cccc(C(=O)OCc2csc(-c3ccccc3)n2)c1OC | 4.14% |
| Cc1ccc(S(=O)(=O)N(CC(=O)NC(C)c2ccccc2)Cc2ccccc2F)cc1 (stereo not drawn) | 5.32% |
| O=C(Cc1csc(NC(=O)c2ccc(=O)[nH]c2)n1)NCc1ccco1 | -11.3% |
| CCOC(=O)C1CCN(S(=O)(=O)c2cc3[nH]c4c(c3cc2CC)C(=O)CCC4)CC1 | -25.1% |
| Cc1ccc(-n2cc(-c3noc(C(=O)Nc4ccc(F)cc4C)n3)nn2)cc1 | 99% (active) |
| COc1ccc(CC(=O)Nc2ccc3c(c2)CN(C(=O)c2ccco2)CC3)cc1 | 33.2% (active) |
| CCOc1ccccc1NC(=O)Cc1cccs1 | 31.3% (active) |
| Cn1nnnc1-c1cc(Cl)cc(Cl)c1 | -13.4% |
| Cc1nn2c(S(=O)(=O)Nc3cccc(F)c3C)c(C)nc2s1 | 19.1% |
| COc1ccc(CN2Cc3ccccc3OC3(CCC(CO)CC3)C2)c(F)c1 (stereo not drawn) | -66.5% |
| CCc1ccccc1NS(=O)(=O)c1c(C)[nH]c(C)c1C(=O)N1CCCC1 | 2.16% |
| O=C(Cc1cccc(C(F)(F)F)c1)Nc1cccn2ncnc12 | 2.29% |
| COc1cc(-c2nc3c4cnn(-c5ccccc5)c4ncn3n2)cc(OC)c1OC | -3.12% |
| CC(C)(C)c1ccc(Cn2nnc3c(=O)[nH]c(C4CCN(S(=O)(=O)c5ccc6c(c5)OCCO6)CC4)nc32)cc1 | 7.01% |

| SMILES | inhibition |
| --- | --- |
| Cc1ccc(NC(=O)NCc2nnnn2-c2ccccc2)cc1C | 0.496% |
| CSc1cccc(NC(=O)COc2ccc(C(=O)c3ccccc3)cc2)c1 | -0.948% |
| CC(C)c1nnc(NC(=O)C2CC(=O)N(CCc3ccc(F)cc3)C2)s1 (stereo not drawn) | -27.4% |
| Cc1nc(-c2cccc(NC(=O)C3CCN(c4ccccc4)C3=O)c2)no1 (stereo not drawn) | 27.7% |
| C=C1CCC2[C@](C)(CCC[C@]2(C)C(=O)OC)[C@H]1CCc1ccoc1CNCC(=O)O (stereo partly drawn) | -5.45% |
| O=C(Cn1cccc(-c2nc(-c3ccccc3)no2)c1=O)Nc1ccccc1F | 90.4% (active) |
| Cc1ccc(-c2ncc(C(=O)Nc3ccccc3C)c(-c3ccncc3)n2)cc1 | 41% (active) |
| C#CCOc1ccc(CN2CCc3nc(-c4cccnc4)[nH]c(=O)c3C2)cc1OC | 13.3% |
| Cc1ccc(-c2cc(C(F)F)n3ncc(C(=O)NCC(C)C)c3n2)cc1 | 25.9% |
| N#Cc1cccc(S(=O)(=O)N2CCC3(CC2)OC(=O)Nc2ccccc23)c1 | 10.6% |
| COc1cccc(CCC(=O)N2CCN(c3cc(C)n4cnnc4n3)CC2)c1 | -8.31% |
| COc1cccc(CCNC(=O)Cc2cc(-c3ccc(C)cc3)on2)c1 | -12.1% |
| O=C(O)c1ccc2c(=O)n3c(nc2c1)/C(=C/c1cccc(C(F)(F)F)c1)CC3 | 14.9% |
| Nc1cccc(C(=O)CC2(O)C(=O)N(CCc3ccccc3)c3ccccc32)c1 (stereo not drawn) | -96.8% |
| CCCN1CCN(c2ccc(C(=O)O)cc2NS(=O)(=O)c2cc(F)ccc2F)CC1 | 84.9% (active) |
| COc1cc(C(=O)N(c2ccccn2)C2CCCCC2)cc(OC)c1OC | -3.54% |
| O=C(C1Cc2ccccc2CN1S(=O)(=O)c1ccc2c(c1)OCCO2)N1CCCC1 (stereo not drawn) | 1.43% |
| COc1ccc(CNC(=O)CSc2nnc3c4ccccc4nc(-c4ccco4)n23)cc1 | -1.03% |
| CC(=O)N1Cc2ccccc2OC2(CCN(CC(=O)Nc3cccc(C)c3C)CC2)C1 | -15.9% |
| Nc1c(-c2ccc(Cl)cc2)cnc2c(-c3ccccc3)c(COc3ccccc3)nn12 | -0.15% |
| O=c1c2c(ncn2C2CCCC2)n(Cc2ccccc2)c(=O)n1Cc1ccccc1 | 1.24% |
